# Screening results deposited in PubChem BioAssay by National Center for Advancing Translational Sciences (NCATS).
# KB-V1 cytotox: qHTS assay for MDR1-selective chemotherapeutics: Primary screen using the drug-selected MDR subline cells KB-V1; KB-V1 MDR cells viability, CellTiter-Glo, 72 h; Potency, µM (series often up to 46.1 µM), usual class: cytotoxic; 400,000 compounds, 3.4% hits; AID 1347076, 2019; further: on the % scale 0 is the no-effect control and ±100 the full control effect; nearly all actives have a fitted effect of over 60% in size
#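 qHTS viability screen in drug-selected KB-V1 MDR cells: 72 h compound treatment at 37 degrees C, ATP luminescence end point.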
# SW480 rerep: A quantitative high throughput screen for small molecules that induce DNA re-replication in SW480 colon adenocarcinoma cells. SW480 DNA re-replication, Hoechst DNA content imaging, 48 h. Potency, µM (doses to about 46.1 µM), for the others: at the top dose re-replication activation, usual class: activators. 340,000 compounds, 1.8% hits; further: % of control where 0% means no effect; nearly all actives have a fitted effect of over 55% in size
#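 Quantitative HTS format with DMSO vehicle controls; 48 hr drug incubation at 37 C, then 40 min Hoechst staining and scanning imager measurement at 405 nm excitation.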
# KB-3-1 cytotox: qHTS assay for MDR1-selective chemotherapeutics: Primary screen using the parental adenocarcinoma cell KB-3-1; KB-3-1 viability, CellTiter-Glo ATP luminescence, 72 h; 400,000 compounds, 1.4% hits; Potency, µM (top dose mostly 46.1 µM), usual class: cytotoxic; further: on the % scale 0 is the no-effect control and ±100 the full control effect; nearly all actives have a fitted effect of over 60% in size
#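 Parental KB-3-1 viability, qHTS format: 72 h compound exposure, 37 °C; CellTiter-Glo; media-only wells and DMSO plates as controls; concentration-effect fits on corrected data.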
# TSG101-PTAP inh: qHTS Assay for Iinhibitors of HIV-1 Budding by Blocking the Interaction of PTAP/TSG101 | Tumor susceptibility gene 101 protein (Homo sapiens), Q99816 | Fluorescence polarization, FITC-PTAP peptide / Tsg101 binding | Potency, µM (titrated, usually from 115 µM), for inactives: at the top dose activity change, negative = inhibition, most hits filed as inhibitors | 340,000 tested, under 10 active | AID 493005, 2010; active means well fitted inhibition curve with a large enough effect in the main read-out, with a control signal flat, not every such curve was filed as active; inconclusive means small, poorly fitted or top-dose-only effect, or effect the other way, or a change in a side signal; inactive means no such curve, though single readings can be large or run the other way; further: % of control where 0% means no effect
# Target sequence (Q99816 whole entry, looked up): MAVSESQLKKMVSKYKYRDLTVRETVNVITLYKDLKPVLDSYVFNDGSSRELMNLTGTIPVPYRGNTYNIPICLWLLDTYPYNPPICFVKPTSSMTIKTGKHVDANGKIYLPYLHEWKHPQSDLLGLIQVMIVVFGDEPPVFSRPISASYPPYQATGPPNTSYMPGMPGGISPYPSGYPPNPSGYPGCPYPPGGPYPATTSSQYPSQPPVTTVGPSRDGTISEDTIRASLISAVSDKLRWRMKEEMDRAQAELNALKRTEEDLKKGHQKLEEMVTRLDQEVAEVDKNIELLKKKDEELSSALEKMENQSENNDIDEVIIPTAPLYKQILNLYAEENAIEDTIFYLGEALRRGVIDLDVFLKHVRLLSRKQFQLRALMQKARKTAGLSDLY
#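 Tsg101 binding domain (10 uM final) was mixed with compound and a FITC-labeled PTAP peptide (50 nM final) in HEPES pH 7.5 buffer with NaCl, Tween 20, EDTA and TCEP; fluorescence polarization was read after 20 min at r.t.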
# RGS4 inh: Inhibitors of Regulator of G Protein Signaling (RGS) 4: qHTS; Regulator of G-protein signaling 4 (Homo sapiens), P49798; 390,000 compounds, 0.039% hits; Transcreener GDP fluorescence polarization, RGS4-accelerated GTP hydrolysis; AID 504845, 2011; Potency, µM (titrated, usually from 114 µM), for the others: at the highest dose activity change, negative = inhibition, usual class: inhibitors; further: on the % scale 0 is the no-effect control and ±100 the full control effect; nearly all actives have a fitted effect of over 75% in size
# Target sequence (P49798 whole entry, looked up): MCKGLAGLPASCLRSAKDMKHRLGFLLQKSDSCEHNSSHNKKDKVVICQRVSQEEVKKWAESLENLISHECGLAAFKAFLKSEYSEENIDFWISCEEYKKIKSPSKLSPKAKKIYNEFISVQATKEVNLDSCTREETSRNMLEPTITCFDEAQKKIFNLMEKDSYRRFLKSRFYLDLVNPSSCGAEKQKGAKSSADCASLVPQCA
#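 MLSMR compounds (23 nl, pin-transferred) preincubated 10 min at room temperature with a 500nM (2x) first reagent, then RGS4 at 900nM (2x) plus Transcreener GDP mix added; fluorescence polarization (620/688 nm) read before and after 90 min at 30 °C.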
# MCF10A rerep: A quantitative high throughput screen for small molecules that induce DNA re-replication in MCF 10a normal breast cells; MCF 10A DNA re-replication, Hoechst nuclear intensity, 48 h; AID 624296, 2012; 350,000 compounds, 2.9% hits; Potency, µM (series often up to 46.1 µM), inactives show top-dose activity, positive = re-replication, most hits filed as activators; further: % of control where 0% means no effect; nearly all actives have a fitted effect of over 50% in size
# * hit, by the source's call; i = inactive; ? = inconclusive; / = not tested or not shown; [ ] = another dose, or the depositor's remark. Sampled rows, rich in hits. Any-hit rate of the full collection: about 6.6%. Unless noted, the call rests on the fitted dose curve; in most records, active means well fitted curve in the direction sought with a large enough effect; inconclusive means small, poorly fitted or top-dose-only effect, or another doubt; inactive means no such curve, though single readings can be large; an effect the other way counts as inactive or inconclusive. Potency means the concentration at half of the fitted maximal effect.
SMILES,KB-V1 cytotox,SW480 rerep,KB-3-1 cytotox,TSG101-PTAP inh,RGS4 inh,MCF10A rerep
Cc1cccc(C)c1-n1nnnc1C(c1ccnc2ccccc12)N1CCN(c2ccccc2F)CC1 (centres undefined),16µM*,/,?,/,/,/
COC(=O)c1c(-c2ccncc2)csc1NC(=O)c1ccoc1C,6.5µM*,0%,?,-1%,14%,?
COc1ccc(N2C(=O)CSC2c2cccs2)cc1 (centres undefined),?,18µM*,i,-6%,-5%,?
CNc1cnn(-c2ccccc2)c(=O)c1Cl,i,-3%,i,-1%,-25%[11.4 µM],-52%
COc1ccccc1N(CC(O)COc1c(C)cc(C)cc1C)S(=O)(=O)c1ccccc1 (centres undefined),8.2µM*,?,?,0%,-15%,?
O=C(/C=C/c1ccco1)Oc1cc(Br)cc(/C=N/NC(=O)c2ccccc2O)c1,?,0.73µM*,?,-7%,32%,?
C=CCn1c(=O)c2c3c(sc2n2c(Nc4ccc(OC)cc4)nnc12)CCCC3,?,-2%,?,-5%,-18%,13%
CCC(C)(C)n1nnnc1C(c1cc2cccc(C)c2[nH]c1=O)N1CCCC1 (centres undefined),?,15%,?,-6%,-18%,19%
Cc1c(C(C)NC(=O)c2cc(COc3cccc4cnccc34)on2)cnn1C (centres undefined),?,-15%,21µM*,1%,13%,3%
Cc1ccc(-n2c(N)c(C(=O)Nc3c(C)n(C)n(-c4ccccc4)c3=O)c3nc4ccccc4nc32)cc1,23µM*,1%,?,-1%,-7%,1%
CCOC(=O)c1nnc(-c2ccc(C)cc2)nc1Sc1ccc(Cl)cc1,i,-7%,i,0%,-9%,-2%
CCn1c(=O)cc(SCC(=O)N(C)Cc2ccccc2)c2ccccc21,4.6µM*,-9%,i,-2%,31%,0%
O=C(Nc1nc2ccccc2s1)C1CCCO1 (centres undefined),i,0%,i,-8%,-10%,-3%
Cc1ccccc1CSCCNC(=O)CN(c1ccccc1)S(=O)(=O)N(C)C,16µM*,/,?,/,34%,/
COc1ccc(N2CCN(CCCNC(=O)c3cnn(-c4ccc(C)cc4)c3-n3cccc3)CC2)cc1,/,/,/,/,25%,/
Cc1ccc(S(=O)(=O)Nc2ccc3cc([N+](=O)[O-])ccc3c2[N+](=O)[O-])cc1,?,-1%,?,-8%,27%,?
COc1cc(C2CC(=O)Nc3ccccc3S2)cc(OC)c1OC (centres undefined),10µM*,5%,i,-7%,11%,?
COc1cc2[nH]c(=S)nc(NCCc3ccc(C)cc3)c2cc1OC,i,?,i,-5%,5%[11.4 µM],23µM*
C=CCn1cc(C(=O)NCCCOCC)c(=O)c2cc(S(=O)(=O)N(CC)CC)ccc21,2.9µM*,11%,i,-5%,25%,4%
CCN1C(=O)[C@@H]2Cc3c([nH]c4ccccc34)C(c3ccc(OC)cc3)N2C1=S (some centres undefined),?,?,?,24%,-10%,21µM*
O=C(CSc1ncnc2nc[nH]c12)N1CCN(c2ccc(Cl)cc2)CC1,?,-7%,18µM*,-3%,24%,9%
O=[N+]([O-])c1cncc([N+](=O)[O-])c1Nc1cccc(O)c1,23µM*,?,?,-6%,-9%,29%
CCOC(=O)C1CCCN(C(=O)Cn2cccc2C(=O)c2ccccc2)C1 (centres undefined),i,-4%,i,-1%,25%,2%
COc1ccc(C2CC(c3ccccc3Br)=NN2c2ccc(S(N)(=O)=O)cc2)cc1 (centres undefined),i,3.7µM*,i,-3%,?,?
CCOc1cc(C2Nc3ccccc3C(=O)N2Cc2ccco2)ccc1OCc1ccccc1Cl (centres undefined),i,/,i,/,-56%,/
SMILES,KB-V1 cytotox,SW480 rerep,KB-3-1 cytotox,TSG101-PTAP inh,RGS4 inh,MCF10A rerep
Cc1cccc(OCC(=O)NCc2ccc3c(c2)CCN3C(=O)c2ccccc2)c1,i,/,i,/,35%,/
O=C(Cc1ccccn1)c1ccc(Cl)cc1,i,-2%,i,-4%,-9%,27%
Cc1ccc(SCc2ccc(C(=O)Nc3cccc([N+](=O)[O-])c3)cc2)cc1,i,8.2µM*,i,-9%,-8%,4.1µM*
CCOC(=O)C1=C(COC(=O)/C=C/c2ccc(OC)cc2OC)NC(=O)NC1C (centres undefined),6.5µM*,2%,i,-4%,-33%,2%
CC(C)c1ccc2[nH]c(O)c(N=NC(=O)c3cccc(S(=O)(=O)Nc4ccccc4Cl)c3)c2c1,i,-3%,i,0%,30%,15µM*
COc1cc2nc(NCCc3cccc(C)c3)n3nc(-c4ccccc4)nc3c2cc1OC,i,/,i,/,23%,/
CC(C)N1C(=O)C(Cc2nc3ccccc3c(=O)n2-c2ccccc2)c2ccccc21 (centres undefined),i,12%,i,1%,25%,4%
COC(=O)C1=C[C@@H](C(=O)OC)C2C3=C(C(=O)[C@@]2(C)NC(=O)c2ccccc2)[C@H](C)[C@@H]2C(=O)NC(=O)[C@@H]2[C@@H]3C1 (some centres undefined),/,/,/,/,10%,/
CC(C)c1ccc(NC(=O)CN2C(=O)COc3ccc(S(=O)(=O)N4CCCCCC4)cc32)cc1,/,/,/,/,-5%,/
CCOc1ccc(C2c3c(-c4ccc(C)cc4)n[nH]c3C(=O)N2c2ccc(Cl)cc2)cc1 (centres undefined),?,/,?,/,13%,/
Oc1ccccc1-c1cc(C(F)(F)C(F)F)nc(-c2ccccc2)n1,i,16%,i,-2%,-12%,?
COc1cc(CNc2ncnc3c2ncn3[C@H]2CN(Cc3ccc(-c4ccccc4)cc3)C[C@@H](CO)O2)cc(OC)c1OC,i,/,?,/,/,/
COc1ccc(NC(=O)N(C)[C@H]2C[C@H]3c4[nH]c5ccc(-c6ccc(OC)cc6)cc5c4CCN3C(=O)[C@H]2[C@H](C)O)cc1,i,/,?,/,/,/
CC1=C(/C=N/Nc2ccc([N+](=O)[O-])cc2[N+](=O)[O-])C(C)(C)CCC1,?,2%,16µM*,-1%,20%,15%
O=C(NCc1ccncc1)c1cn(-c2ccccc2)nc1-c1cccnc1,i,-1%,i,1%,-8%,3%
FC(F)(F)C(F)(F)C(F)(F)C(F)(F)C(F)(F)C(F)(F)C(F)(F)C(F)(F)Br,/,-3%,/,/,/,0%
CCn1c(O)c(C2=c3ccccc3=NC2=O)c2cc(Br)ccc21,i,?,i,0%,-51%,16µM*
